T cruzi growth-1: blocks T. cruzi growth in NIH3T3 culture. inhibition, % at 8.34 µM. actives 5.9% (n = 77,000). T. cruzi beta-gal in NIH3T3, GalScreen luminescence, 90 h;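 active means mean inhibition above about 93%, with at least 55% of replicates each passing it, limit read from the data, passing the limit was not always enough; inconclusive means only one of those two conditions holds; inactive means neither condition holds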
C diff HTS: inhibitors of Clostridium difficile growth | Clostridium difficile clinical isolate growth, OD600, 24 h; active compounds read low | growth activity, negative = inhibition, % at 16 µg/mL (by protocol) | actives 0.25% (n = 86,000) | AID 1259249;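 active means mean growth activity at or below -80% and every replicate also at or below -80%; inconclusive means mean at or below -80% but some replicate above -80%; inactive means mean growth activity above -80%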;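 further: 0% = DMSO wells and -100% = levofloxacin 16 µg/mL wells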
Pf Dd2 inh: inhibitors of Plasmodium falciparum Dd2 growth; P. falciparum Dd2 growth, SYBR Green, 72 h; active compounds read low; activity change, % at 10 µM; actives 2.3% (n = 94,000); AID 1159554; in the data active means activity change below about -80%; inconclusive means no clear call, values can overlap the other calls
T cruzi growth-2: Trypanosoma cruzi proliferation inhibition; shares compounds with T cruzi growth-1; T. cruzi beta-gal in NIH3T3, GalScreen luminescence, 90 h; inhibition, % at 8.35 µM; actives 72% (n = 5,600);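 active means mean replicate inhibition above about 95% and at least 55% of replicates individually reaching it, limit read from the data; inconclusive means only one of the two criteria is met; inactive means neither criterion is met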
T cruzi growth-3: Trypanosoma cruzi proliferation inhibition | shares compounds with T cruzi growth-1 | T. cruzi beta-gal in NIH3T3, GalScreen luminescence, 90 h | inhibition, % at 2.09 µM | actives 21% (n = 5,600) | AID 651740;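 active means mean inhibition above about 95%, with at least 55% of replicates also reaching it, limit read from the data; inconclusive means meets just one of the two conditions; inactive means meets neither condition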;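 further: plate controls were neutral control median for no effect and positive control median for full effect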
NIH3T3 tox: kills mouse NIH/3T3 fibroblasts | shares compounds with T cruzi growth-1 | NIH/3T3 viability, CellTiter-Glo ATP luminescence, 90 h | cytotoxicity (signal decrease), % at 8.35 µM | actives 14% (n = 5,600);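 active means mean signal decrease across replicates above about 35% based on untreated-well scatter, with enough replicates individually passing, limit read from the data; inconclusive means no rule stated though some were filed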;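 further: 0% = median of neutral control wells and 100% = median of positive control wells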
3T3 cytotox 2: cytotoxicity in mouse NIH/3T3 fibroblasts | shares compounds with T cruzi growth-1 | NIH/3T3 viability, CellTiter-Glo ATP luminescence, 90 h | inhibition, % at 24.9 µM | actives 56% (n = 5,600) | AID 651744;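 active means mean loss of cell viability signal at or above a set limit, and enough replicates individually reaching it; inconclusive means meets only the mean limit or only the replicate share; inactive means meets neither condition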;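 further: 0% = median of neutral control wells and 100% = median of positive control wells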
Active calls of the source: *; u = inconclusive; x = no result given. The list is not random: actives were taken first. Their share in the collection is about 6.8%.

SMILES	T cruzi growth-1	C diff HTS	Pf Dd2 inh	T cruzi growth-2	T cruzi growth-3	NIH3T3 tox	3T3 cytotox 2
O=C(Nc1ccc(Cl)cc1)N1C[C@H]2[C@@H](c3ccccc31)[C@@H](CO)N2CC1CCCC1	108*	8	-14	99*	78	2	50*
COc1ccc(NC(=O)N[C@@H]2CC[C@H](CCNC(=O)Cc3ccncc3)O[C@@H]2CO)cc1	x	-8	-6	x	x	x	x
CN(C)C(=O)c1cccc(-c2ccc3c(c2)[C@@H]2[C@@H](CCN2S(=O)(=O)c2ccccc2)[C@H](CO)N3)c1	112*	-2	-11	97*	80	23	23
C[C@@H]1CCCCO[C@H](CN(C)C(=O)CCC(F)(F)F)[C@H](C)CN([C@H](C)CO)C(=O)c2cc(N(C)C)ccc2O1	38	-1	x	x	x	x	x
CO[C@H]1CN(C)C(=O)c2cc(NS(=O)(=O)c3cccc(F)c3)ccc2OC[C@@H](C)N(Cc2cc(F)ccc2F)C[C@H]1C	u	11	-33	111*	76	-8	52*
C/C=C/c1ccc([C@@H]2[C@@H](CNC(=O)CC3CC3)N(C(C)=O)[C@H]2CO)cc1	27	-5	4	x	x	x	x
CCCNC(=O)C[C@H]1CC[C@@H]2[C@H](COc3ccc(NC(=O)COC)cc3C(=O)N2C)O1	43	-5	11	x	x	x	x
C[C@@H]1CN([C@H](C)CO)S(=O)(=O)c2ccc(-c3cccc(F)c3)cc2O[C@@H]1CN(C)S(=O)(=O)c1ccccc1	114*	-1	-33	97*	84	26	54*
C[C@H]1CN([C@@H](C)CO)S(=O)(=O)c2ccc(C#CCC3CCCC3)cc2O[C@@H]1CN(C)C(=O)CC1CC1	121*	16	-66	103*	113*	-22	105*
COc1ccc2c3c(n(C)c2c1)[C@@H](CO)NCC31CCN(S(=O)(=O)c2ccccc2)CC1	x	x	60	x	x	x	x
C[C@H](CO)N1C[C@H](C)[C@H](CN(C)Cc2ccccc2)Oc2ccc(NS(=O)(=O)c3cn(C)cn3)cc2C1=O	-18	-1	24	x	x	x	x
COc1cccc(S(=O)(=O)N2CC[C@@H]3[C@H](CO)Nc4ccc(Br)cc4[C@@H]32)c1	61	-16	6	x	x	x	x
C[C@@H]1CN([C@@H](C)CO)C(=O)c2cc(NS(=O)(=O)c3ccc(F)cc3)ccc2O[C@@H](C)CCCCO[C@@H]1CN(C)S(=O)(=O)c1ccc(Cl)cc1	u	6	-76	106*	103*	-23	u
Cc1ccc(S(=O)(=O)N(C)C[C@H]2OCCCC[C@@H](C)Oc3ccc(NC(=O)c4ccccc4)cc3C(=O)N([C@H](C)CO)C[C@@H]2C)cc1	44	x	-63	x	x	x	x
CCCNC(=O)C[C@H]1CC[C@H]2[C@H](COc3ccc(NC(=O)Nc4cccc(C)c4)cc3C(=O)N2C)O1	74	0	-5	x	x	x	x
O=C(Nc1ccc(F)cc1)N1CCCCN2[C@@H](CO)[C@@H](c3ccc(-c4ccccc4F)cc3)[C@@H]2C1	103*	29	-32	94	106*	106*	104*
CO[C@H]1CN(C)C(=O)c2ccc(NC(=O)NC(C)C)cc2OC[C@@H](C)N(Cc2ccccn2)C[C@H]1C	109*	x	-3	53	-2	6	-8
C[C@@H]1CN([C@@H](C)CO)C(=O)c2ccccc2-c2ccccc2CO[C@H]1CN(C)Cc1ccncc1	81	1	9	x	x	x	x
C/C=C/c1cnc2c(c1)C(=O)N([C@@H](C)CO)C[C@@H](C)[C@H](CN(C)S(=O)(=O)c1ccccc1F)O2	x	-1	-45	x	x	x	x
CO[C@@H]1CN(C)C(=O)c2ccc(NC(=O)Nc3cccc(Cl)c3)cc2OC[C@H](C)NC[C@@H]1C	14	x	-26	x	x	x	x
COc1ccccc1-c1ccc2c(c1)O[C@H](CN(C)C)[C@H](C)CN([C@@H](C)CO)S2(=O)=O	75	-1	-2	x	x	x	x
COc1ccc(S(=O)(=O)N(C)C[C@@H]2OCCCC[C@@H](C)Oc3ccc(NC(=O)NC4CCCCC4)cc3C(=O)N([C@H](C)CO)C[C@H]2C)cc1	70	3	-71	x	x	x	x
O=C(C[C@@H]1CC[C@H]2[C@@H](COC[C@@H](O)CN2Cc2nccs2)O1)NCc1ccc(Oc2ccccc2)cc1	x	-4	4	x	x	x	x
CC(C)NC(=O)N(C)C[C@@H]1Oc2ccc(NC(=O)CCCCCC(=O)Nc3ccccc3N)cc2CC(=O)N([C@@H](C)CO)C[C@@H]1C	16	-6	17	x	x	x	x
COc1ccc(S(=O)(=O)N(C)C[C@@H]2OCCCC[C@H](C)Oc3ccc(NS(=O)(=O)c4cccs4)cc3C(=O)N([C@@H](C)CO)C[C@H]2C)cc1	52	-6	-76	x	x	x	x
SMILES	T cruzi growth-1	C diff HTS	Pf Dd2 inh	T cruzi growth-2	T cruzi growth-3	NIH3T3 tox	3T3 cytotox 2
C[C@H]1CCCCO[C@H](CN(C)C(=O)Nc2ccccc2)[C@@H](C)CN([C@@H](C)CO)C(=O)c2cc(NS(=O)(=O)c3ccc(Cl)cc3)ccc2O1	u	-1	-84*	103*	37	-38	-18
CC(=O)N1CCCCN2[C@H](CO)[C@H](c3ccc(-c4ccc(C)cc4)cc3)[C@@H]2C1	117*	-10	10	98*	16	44*	34*
C[C@H](CO)N1C[C@H](C)[C@@H](CN(C)Cc2ccc(F)cc2)Oc2cc(C#Cc3ccccn3)ccc2S1(=O)=O	127*	-7	-34	106*	102*	4	-10
CC(C)NC(=O)N(C)C[C@@H]1Oc2ccc(NC(=O)CCCN(C)C)cc2C(=O)N([C@H](C)CO)C[C@@H]1C	x	-4	6	x	x	x	x
O=C(C1CCCC1)N1CC2(C1)[C@@H](c1ccccc1)[C@H](CO)N2C(=O)NC1CCCC1	x	2	4	x	x	x	x
Cc1ccc(-c2ccc([C@H]3[C@H](CO)N4CCCCN(S(=O)(=O)c5ccccc5C)C[C@@H]34)cc2)cc1	75	9	-48	x	x	x	x
N#C[C@@H]1[C@@H](c2ccc(C#CC3(O)CCCC3)cc2)[C@@H](CO)N1C(=O)C1CCCCC1	97*	-9	9	110*	84	23	u
OC[C@H]1[C@H](c2ccc(C#CC3(O)CCCC3)cc2)[C@H]2CN(Cc3cccnc3)CCCCN21	85	-5	-4	x	x	x	x
COc1ccc(C#Cc2cnc3c(c2)C(=O)N([C@@H](C)CO)C[C@@H](C)[C@@H](CN(C)C(=O)Nc2cccc(OC)c2)O3)cc1	u	16	-43	109*	73	5	14

High-throughput results (PubChem)
